TDP1 cell noCPT: qHTS for Inhibitors of human tyrosyl-DNA phosphodiesterase 1 (TDP1): qHTS in cells in absence of CPT; DT40 Tdp1-/- hTDP1 cells, no CPT, ATP luminescence, 48 h; actives 15% (n = 420,000); Potency, µM (doses to about 46.2 µM), for inactives: at the top dose activity change, negative = growth inhibition, usual class: inhibitors; note: potency is the fitted concentration of half-maximal effect; % is set by controls: 0 for no effect and ±100 for the full control effect; nearly all actives have a fitted effect of over 55% in size
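Growth of hTDP1-complemented DT40 Tdp1-knockout cells is measured by ATP luminescence after at least 48 hr compound exposure at 37 °C, with DMSO substituting for the 20 nM CPT used in the parallel screen.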
TDP1 cell CPT: qHTS for Inhibitors of human tyrosyl-DNA phosphodiesterase 1 (TDP1): qHTS in cells in presence of CPT | actives 12% (n = 420,000) | chicken DT40 Tdp1-/-;hTDP1 cells + 20 nM CPT, ATP luminescence, 48 h | Potency, µM (series often up to 46.2 µM), for the others: top-dose activity change, negative = growth inhibition, most hits filed as inhibitors; note: potency is the fitted concentration of half-maximal effect; % is set by controls: 0 for no effect and ±100 for the full control effect; nearly all actives have a fitted effect of over 55% in size
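Chicken DT40 Tdp1-/- cells complemented with human TDP1, 400 cells/well, exposed to compounds plus 20 nM camptothecin for at least 48 h at 37 C; viability read as ATP content by CellTiter-Glo luminescence.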
TGFb inhibitor: qHTS for Inhibitors of TGF-b | AID 588855, 2011 | Potency, µM (doses to about 46.1 µM), for the others: at the top dose activity, negative = inhibition, most hits filed as inhibitors | actives 1.2% (n = 410,000) | HepG2 CAGA-GFP TGF-b/SMAD3 reporter, GFP fluorescence, 18 h; TGF-beta stimulated, 500 pg/mL final; note: potency is the fitted concentration of half-maximal effect; % is set by controls: 0 for no effect and ±100 for the full control effect; nearly all actives have a fitted effect of over 65% in size
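TGF-beta reporter screen: HEPG2 CAGA-GFP, 1% FBS, 500 pg/mL TGF-beta final, 18 h; per-cell GFP summed per well; curves fitted and categorized by class.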
HepG2 tox: qHTS for Inhibitors of TGF-b: Cytotox Counterscreen; actives 0.76% (n = 410,000); HepG2 CAGA-GFP viability, ATP luminescence, 18 h; Potency, µM (top dose mostly 46.1 µM), without a hit: top-dose activity change, negative = cytotoxicity, most hits filed as cytotoxic; note: potency is the fitted concentration of half-maximal effect
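CellTiter-Glo luminescence gave cytotoxicity after 18 hours at 37 degrees C. The cells were HepG2 CAGA-GFP in 1% FBS DMEM, stimulated with 500 pg/mL TGF-beta after compound addition. %Activity was normalised to no-cell wells (complete cell-killing) and DMSO (no toxicity), and curves were fitted and classified.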
TDP1 inh: qHTS Assay for Inhibitors of Tyrosyl-DNA Phosphodiesterase (TDP1); recombinant TDP1, AlphaScreen DNA substrate cleavage; Tyrosyl-DNA phosphodiesterase 1 (Homo sapiens), Q9NUW8; Potency, µM (titrated, usually from 130 µM), for inactives: at the top dose activity change, negative = inhibition, hits mostly inhibitors; actives 0.28% (n = 350,000); AID 485290, 2010; note: potency is the fitted concentration of half-maximal effect; % is set by controls: 0 for no effect and ±100 for the full control effect; nearly all actives have a fitted effect of over 40% in size
Target sequence (Q9NUW8 whole entry, looked up): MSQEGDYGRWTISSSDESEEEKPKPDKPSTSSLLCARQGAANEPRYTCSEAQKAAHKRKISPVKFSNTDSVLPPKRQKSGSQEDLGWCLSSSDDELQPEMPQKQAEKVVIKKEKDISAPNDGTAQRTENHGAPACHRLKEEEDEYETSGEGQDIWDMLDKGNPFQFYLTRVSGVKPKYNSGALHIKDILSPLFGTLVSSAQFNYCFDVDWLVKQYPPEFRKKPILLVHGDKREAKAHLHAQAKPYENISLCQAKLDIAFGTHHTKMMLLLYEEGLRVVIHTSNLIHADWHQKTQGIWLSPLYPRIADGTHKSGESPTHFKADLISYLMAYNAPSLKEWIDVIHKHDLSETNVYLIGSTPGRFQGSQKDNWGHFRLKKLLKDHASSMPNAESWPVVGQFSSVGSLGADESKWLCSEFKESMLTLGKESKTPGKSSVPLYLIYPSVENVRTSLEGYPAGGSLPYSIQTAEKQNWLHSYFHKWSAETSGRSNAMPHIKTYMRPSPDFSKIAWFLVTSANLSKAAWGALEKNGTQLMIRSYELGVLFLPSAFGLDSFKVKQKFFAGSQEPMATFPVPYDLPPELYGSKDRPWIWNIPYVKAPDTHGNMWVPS
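Recombinant human Tdp1 (E. coli-expressed, 1 nM final) preincubated with compounds 15 min at room temperature, then 5'-biotin/3'-phosphotyrosine-FITC DNA substrate (15 nM final) added for 5 min. AlphaScreen beads (10 ug/ml final) added 10 min; cleavage lowers signal.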
IL-1B inflam inh: qHTS for Inhibitors of Inflammasome Signaling: IL-1-beta AlphaLISA Primary Screen | THP-1 LPS/ATP IL-1B secretion, AlphaLISA, 16 h; hits give low values | activity change, % at 57.5 µM | actives 4.7% (n = 360,000) | AID 743279, 2014; in the data active = activity change below about -50%; inconclusive = mostly about -30% to -49%; note: % is set by controls: 0 for no effect and ±100 for the full control effect
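THP-1 cells pretreated 1 hr with compounds (up to 57.5 uM final), then stimulated with LPS (250 ng/mL final) plus ATP (1.25 mM final); secreted IL-1B measured by AlphaLISA after 16 hr, decreased signal indicating inhibition.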
* marks the source's active call; other numbers are inactive results; ! = not active in a repeat; [ ] = remark or other dose. Rows were chosen to be rich in hits. Some 19% of all compounds tested hit in one or more screens of this group. Unless noted, calls come from the whole dose curve; as a rule, active = well fitted curve in the direction sought with a large enough effect; inconclusive = small, poorly fitted or top-dose-only effect, or another doubt; inactive = no such curve, though single readings can be large; an effect the other way counts as inactive or inconclusive.

What do the screens show for `CCCCCC(=O)N1C[C@@H](O)[C@H](n2cc(C3CC3)nn2)C[C@@H]1c1ccccc1`?
TDP1 cell noCPT: 16µM*; TDP1 cell CPT: inconclusive; TGFb inhibitor: 9%; HepG2 tox: -17%; IL-1B inflam inh: 45

Results for COc1cc2cc(CN(Cc3cccs3)C(=S)Nc3ccc(C)cc3)c(=O)[nH]c2cc1OC ?
TDP1 cell noCPT: 16µM*; TDP1 cell CPT: 26µM*; TGFb inhibitor: 0%; HepG2 tox: 3%; TDP1 inh: 0%; IL-1B inflam inh: -9

Results for Cc1ccc(O)c(-c2cc3ccccc3[nH]2)c1 ?
TDP1 cell noCPT: -36%; TDP1 cell CPT: -6%; TGFb inhibitor: 16µM*; HepG2 tox: -64%; TDP1 inh: 9%; IL-1B inflam inh: -13

What do the screens show for `COc1ccc(NC(=O)c2oc3ccccc3c2NC(=O)C(C)(C)C)cc1`?
TDP1 cell noCPT: inconclusive; TDP1 cell CPT: inconclusive; TGFb inhibitor: -10%; HepG2 tox: -6%; TDP1 inh: 7%; IL-1B inflam inh: -55*

What do the screens show for `Cc1ccc(CNC(=O)c2ccccc2NS(C)(=O)=O)cc1`?
TDP1 cell noCPT: -23%; TDP1 cell CPT: -3%; TGFb inhibitor: 4%; HepG2 tox: -1%; TDP1 inh: 7%; IL-1B inflam inh: 0

What do the screens show for `O=C1[C@H](Cc2ccccc2)NCC=CC[C@H](c2ccc(Cl)cc2)N1Cc1ccccc1`?
TDP1 cell noCPT: inconclusive; TDP1 cell CPT: inconclusive; TGFb inhibitor: 18µM*; HepG2 tox: -39%; IL-1B inflam inh: -52*

How did CCC(C(=O)Nc1nnc2n1CCS2)c1ccccc1 (centres undefined) do in these assays?
TDP1 cell noCPT: -14%; TDP1 cell CPT: -17%; TGFb inhibitor: -1%; HepG2 tox: 2%; TDP1 inh: -1%

How did CC(C)c1ccc(CNc2nc(-c3ccco3)nn2S(=O)(=O)c2ccc(F)cc2)cc1 do in these assays?
TDP1 cell noCPT: inconclusive; TDP1 cell CPT: 21µM*; TGFb inhibitor: -29%; HepG2 tox: -16%; TDP1 inh: 3%

What do the screens show for `CCCOc1ccc(CCC(=O)N/N=C/c2ccncc2)cc1`?
TDP1 cell noCPT: inconclusive; TDP1 cell CPT: 26µM*; TGFb inhibitor: -1%; HepG2 tox: -16%; TDP1 inh: 3%; IL-1B inflam inh: 46

How did COc1ccc(S(=O)(=O)n2nc(-c3cc(OC)c(OC)c(OC)c3)cc2N)cc1OC do in these assays?
TDP1 cell noCPT: inconclusive; TDP1 cell CPT: -1%; TGFb inhibitor: 5%; HepG2 tox: -16%; TDP1 inh: 5%; IL-1B inflam inh: 10

Results for Cc1ccc(CNc2nc(NCC3CC3)nc3ccsc23)c(C)c1 ?
TDP1 cell noCPT: 10µM*; TDP1 cell CPT: 9.2µM*; TGFb inhibitor: inconclusive; HepG2 tox: -95%; IL-1B inflam inh: -19

Results for COc1ccc(C2Oc3cc(OC)cc(OC)c3CC2O)cc1 (centres undefined) ?
TDP1 cell noCPT: 16µM*; TDP1 cell CPT: inconclusive; TDP1 inh: 13%[56.1 µM]

What do the screens show for `COC(=O)c1ccc(CSc2nnc(-c3c[nH]c4ccccc34)n2C)o1`?
TDP1 cell noCPT: 13µM*; TDP1 cell CPT: 23µM*; TGFb inhibitor: -37%; HepG2 tox: 1%; TDP1 inh: 9%; IL-1B inflam inh: -1

What do the screens show for `CN(C)CCCCl`?
TDP1 inh: 4%

What do the screens show for `Cc1ccc(C(=O)COC(=O)c2cnccn2)cc1[N+](=O)[O-]`?
TDP1 cell noCPT: -17%; TDP1 cell CPT: -17%; TGFb inhibitor: 5%; HepG2 tox: 2%; TDP1 inh: 3%; IL-1B inflam inh: -4

How did O=C(NCc1cccnc1)c1ccc(NS(=O)(=O)c2cccc([N+](=O)[O-])c2)cc1 do in these assays?
TDP1 cell noCPT: -8%; TDP1 cell CPT: -13%; TGFb inhibitor: 3%; HepG2 tox: 8%; TDP1 inh: 2%; IL-1B inflam inh: 11

How did Cc1ccc(S(=O)(=O)N2CC(O)C[C@H]2C(=O)OCC(=O)Nc2ccc(N3CCCCC3)cc2)cc1C (some centres undefined) do in these assays?
TDP1 cell noCPT: 18µM*; TDP1 cell CPT: inconclusive; TGFb inhibitor: 2%; HepG2 tox: 0%; IL-1B inflam inh: -1

What do the screens show for `CCCCCN(C(=O)CCC(=O)OCc1ccccc1Cl)c1c(N)n(CCCC)c(=O)[nH]c1=O`?
TDP1 cell noCPT: -18%; TDP1 cell CPT: inconclusive; TGFb inhibitor: 0%; HepG2 tox: 1%; TDP1 inh: 4%; IL-1B inflam inh: 0

Results for CCOC(=O)[C@H]1[C@H]2COc3ccc(Br)cc3[C@@H]2N2C(=O)N(c3ccccc3)C(=O)[C@@]12C ?
TDP1 cell noCPT: -28%; TDP1 cell CPT: 18µM*; TGFb inhibitor: -30%; HepG2 tox: -9%; TDP1 inh: 0%; IL-1B inflam inh: 23

How did COC(=O)c1ccc(-n2nnc(-c3nc(-c4ccccc4Cl)no3)c2C)cc1 do in these assays?
TDP1 cell noCPT: -8%; TDP1 cell CPT: 7%; HepG2 tox: 3%; TDP1 inh: 0%

How did Cc1cc(NC(=O)CON=C(N)CC(=O)Nc2ccccc2Cl)ccc1Br do in these assays?
TDP1 cell noCPT: inconclusive; TDP1 cell CPT: -5%; TGFb inhibitor: -43%; HepG2 tox: -46%; TDP1 inh: -11%; IL-1B inflam inh: -12

How did Cc1ccccc1C1NC(=O)c2ccccc2O1 (centres undefined) do in these assays?
TDP1 cell noCPT: -26%; TDP1 cell CPT: 2%; TGFb inhibitor: 17%; HepG2 tox: 4%; IL-1B inflam inh: -13

What do the screens show for `CN1C(=O)Cc2cc(S(=O)(=O)NCc3ccc(Cl)cc3)ccc21`?
TDP1 cell noCPT: inconclusive; TDP1 cell CPT: inconclusive; TGFb inhibitor: -2%; HepG2 tox: -13%; TDP1 inh: 1%

Results for COc1ccc(CC(=O)OCC(=O)N(C)C2CCS(=O)(=O)C2)cc1OC (centres undefined) ?
TDP1 cell noCPT: 0%; TDP1 cell CPT: 3%; TGFb inhibitor: 9%; HepG2 tox: 0%; IL-1B inflam inh: 6

Results for COc1ccc(NC(=O)C2(C)Cc3c(-c4cccc(C(N)=O)c4)ccnc3O2)cc1 (centres undefined) ?
TDP1 cell noCPT: 3.7µM*; TDP1 cell CPT: 3.7µM*; TGFb inhibitor: 9%; HepG2 tox: -2%; IL-1B inflam inh: -6

How did COC(=O)N1CCC2(CCCN(C(=O)Nc3cccc(C#N)c3)C2)CC1 do in these assays?
TDP1 cell noCPT: -9%; TDP1 cell CPT: 1%

Screens: PubChem BioAssay, National Center for Advancing Translational Sciences (NCATS)
